About 2,700 (4%) of roughly 68,000 compounds showed an effect of 50% or more. Many of the other results were omitted from the sample, so strong results are more common in it than they were.

This assay concerns Plasmodium berghei. Nature of the assay: Screen against P. berghei liver stage (PbLuc), transformed with Luciferase, at 2uM. The format is functional, HepG2. The conditions noted are these: tested at 2 uM.
Take `Cc1ccc(S(=O)(=O)N2CCC(S(=O)(=O)c3nncn3C)CC2)cc1C`: the INHIBITION is recorded as -19.3%.
For the compound `Cc1cccc(-c2nc(CN3CC(n4nc(C)cc4C)C3)no2)c1`, the INHIBITION came out at 51.31%.
Next, `NC(=O)CSCCC(=O)NCC1CC1`: 37.87%.
Next, `CCC(=O)Nc1cccc(OCC(=O)N(C)Cc2ccon2)c1`: 19.91%.
Next, `CCOC(C)C(=O)N(C)C1CCN(c2ccc(OC)cc2)CC1` (centres undefined): 73.09%.
`CCCS(=O)(=O)CC(=O)Nc1ccsc1`: the INHIBITION is recorded as 22%.
For the compound `Cc1cc(CCC(=O)N2CCOCC2)ccc1Br`, the INHIBITION is given as 33.64%.
`N#CCCCOc1cccc(CN2CCCC2c2ccc[nH]2)c1` (centres undefined): the INHIBITION amounted to -61.99%.
`CN(C)Cc1ccccc1CN(C)C(=O)c1ccoc1`: the INHIBITION was determined as 16.49%.
As for `CCCC(=O)N1CCN(CCN(C)C)c2nc(C)ccc2C1`, the INHIBITION turned out to be 19.51%.
As for `CCC(C)Oc1cc(C(=O)Nc2nccs2)ccn1` (centres undefined), the INHIBITION is on record as 41.05%.
For the compound `CC(C)OCCn1nnnc1Cc1ccc(Br)cc1`, the INHIBITION came to -21.99%.
`CC1CNC(=O)CCN1Cc1cc(O)c2cccc(F)c2n1` (centres undefined): the INHIBITION was 18.31%.
On to `CCNC(c1cccnc1)c1ccc(F)c(C)c1` (centres undefined), for which the INHIBITION is recorded as 1.61%.
The result for `Clc1ccc(COCC2CCN(Cc3ccccn3)CC2)cc1` reads -7.16%.
As to `CC(C)NC(=O)Nc1ccc(-c2nc3c([nH]2)CCNC3)cc1`, the INHIBITION is -35.22%.
The result for `CSc1ccccc1C(=O)N(C)C1CCCN(CCc2ccccc2)C1` (centres undefined) reads -1.89%; that for `Cc1ccccc1C(CC(=O)NCC(N)=O)c1ccccc1` (centres undefined), 57.59%; that for `CC(=O)N(C)C1CCN(c2ncc3c(n2)CCN3c2ccccc2)C1` (centres undefined), -13.72%.
As to `COc1ccc(-n2cnnc2CC2CCNCC2)cc1`, the INHIBITION was -22%.
The result for `CO[C@H]1CC[C@H]2[C@H]1OCCN2CCOCc1ccccc1` reads -4.99%.
Next, `COc1ccc(Br)cc1Cn1nc(C(N)=O)ccc1=O`: -21.09%; `CCc1cc(NCCCN(C)C2CCCC2)ncn1`: 36.22%.
As for `O=C1O[C@@H]2CN(c3ncccn3)C[C@@H]2N1CCCc1ccc(F)cc1`, the INHIBITION is listed as 17.48%.
For `Cc1ccccc1C(=O)NC1CCN(c2cnn(C)c2)C1=O` (centres undefined), the INHIBITION amounted to 52.08%.
Turning to `Cc1ccccc1C(=O)Nc1cnn(CC(=O)NC2CCCC2)c1`, the INHIBITION stood at -24.24%.
Next, `Cc1ccc(Nc2nccc(C3CCN(CC(N)=O)C3)n2)nc1` (centres undefined): 85.75%; `CC(C)(C)c1ccc(-n2ncc3c2CCCC3N)cc1` (centres undefined): 46.95%; `CCOC(C)c1noc(CN(C)C(=O)C2C(C)(C)C2(C)C)n1` (centres undefined): 20.14%.
The result for `CC(=O)N1CC(=O)N(c2cnn(C)c2)CC12CCN(CC1CC1)C2` (centres undefined) reads -7.82%.
Next, `CCNC(=O)C(C)NC(=O)Nc1ccccc1SCC` (centres undefined): 60.13%; `O=C(COCC(F)(F)F)NC1CCCc2cc(OC(F)F)ccc21` (centres undefined): 60.52%.
Turning to `Cc1nc(C2CCCN(C(=O)Cn3ccccc3=O)C2)sc1C` (centres undefined), the INHIBITION is 14.77%.
The result for `Clc1ccc(C2(CNC3=NCCN3)CCCCC2)cc1` reads 35.46%; that for `CC(=O)c1ccc(F)cc1-c1cc(NCCO)nc2[nH]ccc12`, 6.85%.
Next, `O=C(Cc1ccsc1)NCCc1ccoc1`: 42.8%; `O=C(NCC1(Sc2ccccc2)CC1)c1c[nH]nn1`: 66.4%.
Take `Cc1ccc(N2CCCC(NCCCS(C)(=O)=O)C2)nn1` (centres undefined): the INHIBITION is listed as -15.77%.
On to `Cc1ccc(CN2CC[C@H](c3nc4cccc(C(N)=O)c4[nH]3)C2)cc1`, for which the INHIBITION was 23.26%.
Next, `Cc1ccc2cc(C(=O)N3CCN(C(=O)N(C)C)CC3)ccc2n1`: 7.02%; `Cc1n[nH]c(C)c1NC(=O)CN1CCCC1c1noc(C(C)C)n1` (centres undefined): 15.28%; `CC(C)c1nccn1C1CCCN(C(=O)CCc2cscn2)C1` (centres undefined): 21.39%.
`CCN1CC(C(=O)NCc2noc(Cc3ccccc3)n2)CCC1=O` (centres undefined): the INHIBITION is given as -17.86%.
Next, `CSCC(CCO)NC(=O)Nc1cccc(Br)c1C` (centres undefined): -29.43%; `CCOC(=O)C(C)Nc1cccc(COCc2ccco2)c1` (centres undefined): -5.44%; `O=C(CS(=O)(=O)C1CCCC1)NC1CCCc2cc(OC(F)F)ccc21` (centres undefined): 14.88%.
The result for `O=C(NCc1nnc2n1CCC2)N1CCC2(CCCCC2)CC1` reads 26.74%.
With `Cc1c(C(=O)N2CC(=O)N(C)C2)nnn1-c1cccc2cccnc12`, the INHIBITION came out at 57.5%.
Next, `COc1cc(S(=O)(=O)N2CCc3ccccc32)cc(C(=O)O)c1OC`: 12.65%; `c1ccc(CN2CCC3(CC2)CC(Nc2nccs2)CO3)nc1` (centres undefined): -14.97%.
For the compound `c1cc(CCNc2ccc(CC3CCNC3)cn2)ccn1` (centres undefined), the INHIBITION is -6.19%.
For `O=c1oc(-c2cccs2)nn1CC(O)c1ccccc1F` (centres undefined), the INHIBITION came out at 34.89%.
The result for `CCc1nccn1C1CCCN(C(=O)c2ccn(-c3ccccc3)n2)C1` (centres undefined) reads 6.54%; that for `Cc1noc(-c2ccc(N3CCC(C(=O)N4CCCC4)CC3)nc2)n1`, 51.96%.
For the compound `CNc1nc(C(=O)NCC2CCOc3ccccc3C2)cs1` (centres undefined), the INHIBITION was 76.82%.
Regarding `CCS(=O)(=O)c1cccc(C(=O)Nc2cccc3c2C(=O)N(C)C3=O)c1`, the INHIBITION was determined as 13.01%.
Consider `Cc1ccc(O)c(CNCC(C)c2nc3ccccc3o2)n1` (centres undefined), for which the INHIBITION is 35.36%.
The result for `Cc1ccsc1CNCc1c(C(C)C)nn(C)c1N1CCOCC1` reads -28.5%; that for `Cn1ccc(CN2CCC(NC(=O)NC3CCCCC3)CC2)cc1=O`, 54.85%.
The result for `COCCNc1c(C#N)c2c(c3nncn13)CN(C)CC2` reads 18.59%; that for `COc1ncccc1CNC(=O)c1ccco1`, 51.46%; that for `CO[C@@H]1CCN(S(=O)(=O)c2cccs2)[C@H]1Cc1cccnc1`, 30.39%.
Next, `Cn1cc(C(=O)NC[C@@H]2OC[C@H]3CN(Cc4ccco4)CC[C@H]32)cn1`: -33.95%.
For the compound `CCC(=O)N1CCC2(COCc3cnc(N4CCOCC4)nc32)C1` (centres undefined), the INHIBITION was determined as 35.84%.
The result for `Cc1ccccc1CNC(=O)CN1CCN(Cc2nccn2C)CC1` reads -34.45%.
Next, `COc1cc(OC)cc(C(=O)NCCCNc2ncccn2)c1`: 57.75%; `Cc1ccccc1-c1ncc(CNCc2csc(C(C)C)n2)s1`: -17.01%; `CC1CCCN(C(=O)Cn2cc(I)cn2)C1` (centres undefined): 37.18%.
For `CCc1nc(C)sc1CN1CC[C@](O)(CC)[C@H](O)C1`, the INHIBITION was 20.36%.

The values are drawn from ChEMBL document CHEMBL4513216, “Probing the Open Global Health Chemical Diversity Library for Multistage-Active Starting Points for Next-Generation Antimalarials” (ACS Infect Dis, 2020).
